Compound activity (PubChem)
In the library only some 4.6% were active in any assay of this set; here they are far more common.
KLK7 zymogen act: activates the human kallikrein-7 zymogen. P49862. purified proKLK7, EDANS-DABCYL substrate fluorescence; 100% is mature enzyme control, 0% vehicle. activation, % at 7 µM. 0.9% of 370,000 active;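 active = activation above the mean of all tested compounds plus 3 SD, computed per campaign excluding outliers beyond control limits, cut at about 13% in these data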
FAS TE block: inhibitors of human fatty acid synthase thioesterase domain; P49327; recombinant FAS-TE, OMFH fluorogenic substrate, fluorescence endpoint; inhibition, % at 15 µM; 0.67% of 360,000 active; AID 602261;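 active = compounds whose normalised, plate-corrected inhibition of enzyme fluorescence in the single-dose primary screen is 50% or more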;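 also: 0% = DMSO with enzyme and 100% = substrate without enzyme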
ADAM10 inh: inhibits human ADAM10. inhibition, % at 7 µM. 0.62% of 370,000 active. AID 720582. recombinant ADAM10, EDANS/DABCYL FRET peptide cleavage, 3 h. O14672;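 active = inhibition above a per-campaign cutoff equal to the mean of compounds falling between control-based bounds plus 3 SD, cut at about 20% in these data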;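 also: 0% = DMSO wells while the 100% control is not disclosed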
Target sequence (O14672 214-748 limits assumed): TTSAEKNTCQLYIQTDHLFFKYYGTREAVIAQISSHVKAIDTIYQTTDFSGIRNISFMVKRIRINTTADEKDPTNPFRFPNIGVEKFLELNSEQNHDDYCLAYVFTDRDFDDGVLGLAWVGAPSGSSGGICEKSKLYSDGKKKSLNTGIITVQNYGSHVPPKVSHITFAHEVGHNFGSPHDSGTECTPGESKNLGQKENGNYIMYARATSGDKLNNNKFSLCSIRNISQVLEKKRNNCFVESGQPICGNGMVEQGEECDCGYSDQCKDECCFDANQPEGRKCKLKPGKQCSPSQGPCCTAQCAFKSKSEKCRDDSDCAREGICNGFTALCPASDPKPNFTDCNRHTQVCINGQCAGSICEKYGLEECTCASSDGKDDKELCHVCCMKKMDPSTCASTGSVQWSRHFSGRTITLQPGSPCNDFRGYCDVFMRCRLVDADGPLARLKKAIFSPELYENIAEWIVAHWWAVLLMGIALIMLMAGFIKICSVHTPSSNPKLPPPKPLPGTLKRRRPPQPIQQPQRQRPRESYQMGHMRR
NR3A LBD binder: NR3A (human) ligand-binding domain modulation. NR3A LBD differential scanning fluorimetry, Tm shift; 0% = protein alone, 100% = glycine-bound protein. Tm shift relative to glycine control, % at 25 µM. 2.5% of 340,000 active. AID 1259313;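 active = melting temperature shift of at least 10% of the positive control shift, at one fixed dose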
ADAM17 inh: ADAM17 inhibition, QFRET primary screen; P78536; recombinant ADAM17, EDANS/DABCYL FRET peptide cleavage; inhibition, % at 6.95 µM; 0.83% of 370,000 active; AID 720648;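 active = inhibition above the mean of compounds lying between control limits plus 3 SD, set per campaign, cut at about 8.5% in these data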;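 also: 0% = DMSO-only wells as the low control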
* = called active by the depositor; i = inactive; / = no result shown.

SMILES	KLK7 zymogen act	FAS TE block	ADAM10 inh	NR3A LBD binder	ADAM17 inh
CCN(CC)S(=O)(=O)c1ccc(NC(=S)Nc2ccccc2)cc1	0.1	1.2	4.3	1.4	-2.0
COc1ccc(S(=O)(=O)N(C)C[C@H]2OCCCC[C@H](C)Oc3ccc(NC(=O)Nc4ccc(F)cc4)cc3C(=O)N([C@H](C)CO)C[C@H]2C)cc1	-0.1	31.9	13.5	/	6.9
Cc1cc(Br)c2nc(-c3cccc(Br)c3)c(Cc3cccc(Cl)c3)n2c1	-0.2	/	-15.0	/	-3.2
Nc1[nH]c2cc(C(F)(F)F)ccc2c1C(=O)NC1CCCCC1	1.4	/	0.5	/	4.8
COc1ccccc1NC(=O)COC(=O)CCC1CCCC1	0.0	2.4	-6.3	4.0	-0.9
Cc1nc(N/C(N)=N/S(=O)(=O)c2ccc([N+](=O)[O-])cc2)nc2ccccc12	0.3	25.7	-1.8	-2.2	-3.4
O=C(Nc1cc(Cl)ccc1F)C1CCCN(c2nnc(-n3cccc3)s2)C1 (stereo unspecified)	0.4	/	3.1	/	1.1
O=C(Nc1ccccc1)c1oc2ccccc2c1NC(=O)C1CC1	0.5	8.8	-8.8	13.3*	-3.6
COc1ccc(C(=O)Nc2ccc3c(c2)Cc2ccccc2-3)cc1	0.2	-10.6	-7.4	17.0*	-6.1
Cc1ccc(Cn2cc(COC(=O)N3CCCC3)nn2)cc1	-0.4	/	-5.0	/	-1.4
Cc1ccc(Cn2c(=N)n(CC(=O)c3ccccc3)c3ccccc32)cc1	0.0	63.7*	-11.1	1.9	0.6
CCOC(=O)C1=C(c2ccccc2)c2ccccc2N(S(=O)(=O)C(F)(F)F)C1C(=O)OCC (stereo unspecified)	0.8	12.5	-21.2	-0.5	-7.0
O=C(Nc1ccc(-c2nc3ccc(NC(=O)c4cccs4)cc3[nH]2)cc1)c1cccs1	-33.4	-10.6	-207.6	30.4*	-21.7
COC(=O)/C(C#N)=C/c1c(Oc2cc(C)cc(C)c2)nc2c(C)cccn2c1=O	-0.3	-5.2	-0.1	12.6*	-5.5
C/C(=N/NC(=O)Cc1cccs1)c1cccc([N+](=O)[O-])c1	0.3	/	-2.1	/	-0.8
Cc1noc(C)c1NC(=O)N(C)C[C@H]1Oc2c(NC(=O)NC(C)C)cccc2C(=O)N([C@H](C)CO)C[C@@H]1C	-0.1	-9.1	6.7	1.1	-3.8
O=C(/C=C/c1ccc2c(c1)OCO2)NCCSCc1ccc(Cl)cc1Cl	-0.2	27.3	7.7	-5.6	-3.2
NS(=O)(=O)c1ccc2nc(NC(=O)c3ccc4ncsc4c3)sc2c1	/	-5.6	/	29.7*	/
S=C(NNc1ccnc2cc(Cl)ccc12)Nc1ccc(Cl)cc1Cl	0.3	6.5	-1.8	14.5*	-1.8
COc1ccc(CC2(C)OC(c3ccc(Cl)cc3)=NN2C(C)=O)cc1 (stereo unspecified)	-0.6	26.1	-46.5	13.4*	-17.3
O=[N+]([O-])c1ccc(N2CCOCC2)cc1O	-0.4	-5.0	1.3	1.3	-0.6
O=C(Nc1ccccc1)Nc1ccc(Br)c(Cl)c1	0.1	10.6	15.7	29.7*	5.9
O=C(Nc1ccc2nc(-c3cccs3)[nH]c2c1)c1ccco1	1.4	-3.0	-76.0	13.6*	-31.3
CCn1c(COc2ccc(Cl)cc2)nnc1SCC(=O)Nc1ccc(Oc2ccccc2)cc1	0.1	/	-4.6	/	0.5
N=c1c(C(=O)NCC2CCCO2)cc2c(=O)n3ccccc3nc2n1Cc1ccc(F)cc1 (stereo unspecified)	7.3	-1.2	i	0.1	-296.4
SMILES	KLK7 zymogen act	FAS TE block	ADAM10 inh	NR3A LBD binder	ADAM17 inh
COc1ccc(NC(=O)c2cccnc2NCCc2ccccc2)cc1	0.0	16.7	12.6	18.0*	7.0
COc1ccc(-n2c(SCC(=O)Nc3ccc(S(=O)(=O)Nc4nccs4)cc3)nnc2-c2ccccc2)cc1	0.0	/	6.8	/	6.4
O=S(=O)(c1ccc(C(F)(F)F)cc1)N1CCCc2nc(-c3ccccc3)ccc21	-0.1	/	-2.6	/	0.3
CCC[C@H]1[C@@H](OC(=O)NCc2ccc(C)o2)CC[C@@]23CCCN2C(=O)CCC[C@@H]13	/	/	-1.1	/	-2.1
COc1cccc(CNC2CCC23CCC(C)CC3)c1 (stereo unspecified)	/	/	-8.4	/	-7.1
Clc1ccc2[nH]cc(-c3nnnn3-c3ccc4ccccc4c3)c2c1	-0.5	9.8	5.0	29.2*	1.9
FC(F)(F)Sc1ccc(NC(=S)NCc2ccccc2)cc1	0.2	30.2	19.5	19.9*	5.7
COc1ccc(NC(=O)Nc2ccc3c(c2)N(C)C(=O)CS3)cc1Cl	-0.5	9.8	-1.4	27.1*	5.0
CC(C)(O)C(O)COc1c2ccoc2cc2oc(=O)ccc12 (stereo unspecified)	1.8	-6.3	-77.6	0.8	-23.1
O=C(NCCS(=O)(=O)N1CCN(c2ccc(F)cc2)CC1)c1ccco1	0.5	-8.0	1.3	22.2*	-0.9
Cc1[nH]nc2c1C(c1cccc(C(F)(F)F)c1)NC2=O (stereo unspecified)	-0.5	/	-9.7	/	-1.1
CC(=O)Nc1ccc(/C=C/c2noc(-c3ccccc3O)n2)cc1	/	-9.9	/	11.9*	/
O=C(NCCc1c[nH]c2ccccc12)c1ccc([N+](=O)[O-])cc1	-0.3	20.2	-0.3	24.6*	-2.3
CCN1Cc2nnn(Cc3ccc(C)cc3)c2-c2ccccc2S1(=O)=O	-0.3	/	-2.1	/	-2.8
CNC(=O)c1[nH]cnc1C(=O)N[C@@H](Cc1ccccc1)C(=O)OC(C)(C)C	-0.1	-4.0	6.1	2.1	1.6
COc1ccc(C2=NN(C(=O)c3cccc([N+](=O)[O-])c3)C(c3cccc([N+](=O)[O-])c3)C2)cc1 (stereo unspecified)	0.5	50.1*	5.2	-1.1	-0.5
Cc1ccc2nc(-c3ccc(NC(=O)c4ccco4)cc3)[nH]c2c1	/	3.5	/	31.1*	/
OC(c1ccccc1)(c1ccccc1)C1CCN(CCCNc2ccc(Cl)cc2Cl)CC1	0.3	/	10.9	/	6.8
C#CCNC(=O)C[C@H]1C[C@@]2(C(=O)OCC)CCCC3=C2N(CCC3)C1=O	0.0	/	-1.8	/	-3.2
NC(=NCCc1c[nH]c2ccccc12)NC(=O)c1ccc(Cl)cc1	-0.5	-7.6	19.1	23.8*	3.0
Nc1nc(N)c2sc3nc(C(F)(F)F)cc(C(F)(F)F)c3c2n1	0.7	3.0	-6.8	31.9*	2.3
COc1ccc2c(c1C(=O)/C=C/c1ccccc1)OC(C)(C)C=C2	/	/	-4.5	/	-2.5
c1ccc(-c2csc(-c3ccc(-c4csnn4)cc3)n2)cc1	-0.5	8.9	2.2	18.6*	-7.2
Cc1nn(-c2ccccc2)c(C)c1C=NNC(=O)CSc1nc2ccccc2n1C	-0.5	/	-3.8	/	3.7
CS(=O)(=O)N[C@@H]1C[C@@H]2O[C@H](CO)CC[C@@H]2O[C@@H]1CCc1ccc(-c2ccccc2F)cc1	0.9	/	6.3	/	1.3
CCCCOc1ccc(C(=O)NC2CCCCN(CC)C2=O)cc1 (stereo unspecified)	0.4	/	-1.4	/	-0.5
CCOC(=O)c1c(NC(=O)C2C3C=CC(C3)C2C(=O)O)sc2c1CC(C)CC2 (stereo unspecified)	0.5	-0.3	-21.5	-1.3	-11.2
O=C(Nc1ccc(Br)cc1)c1ccc2ncsc2c1	-0.4	10.0	-13.2	26.5*	-7.0
